Bioassay records from PubChem.
GIRK2 activator: Activators of human GIRK2-containing channels; P48051; HEK293 GIRK2/NPY4 cells, thallium flux fluorescence; activation (% efficacy), % for hits at 37.5 µM; 34,000 tested, under 10 active;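 active = primary screen hit, no activity in plain HEK293 cells, and in GIRK2-only cells above 5% efficacy rising with concentration; inactive = the rest, including fluorescent compounds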;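 also: efficacy is normalized control-subtracted fluorescence 15 s after thallium addition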
AMPAR-TARP mod: modulators of AMPA receptor GluA2-stargazin complexes. O88602+P19491. HEK293 GluA2+stargazin, membrane potential dye (FDSS), glutamate EC50; hits were called plate by plate, in both directions. calls only at 30 µM. actives 3.5% (n = 40,000). AID 1259245;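 active = any of four per-well response measures lying three or more SD from its plate-wide compound average, in either direction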
Starred values were filed as active, the others as inactive; i = inactive; . = not tested or not shown; + = active, no number. This is one part of a sample in which hits are shown more often than they occur.

SMILES	GIRK2 activator	AMPAR-TARP mod
Cc1ccc(CNC(=O)Cn2ncc3c(c2=O)N(C2CC2)C(=O)CS3)cc1	i	.
O=C(c1nc2ccccc2s1)N1CCN(Cc2nc(-c3ccc(F)cc3)cs2)CC1	i	i
CCOC(=O)c1c(NC(=O)c2cc(C)nn2C)sc2c1CCN(CC)C2	i	+
O=C1CC(NC(=O)c2ccccc2Oc2ccccc2)CN1 (centres undefined)	.	+
COc1ccc(-c2ccc(=O)n(CCNS(=O)(=O)c3ccc(OC)cc3OC)n2)cc1	.	i
O=S(=O)(NCC(O)c1ccc(C(F)(F)F)cc1)c1ccc2c(c1)OCCO2 (centres undefined)	i	i
O=c1nc2c(-c3cccc(Cl)c3)n[nH]n2c2cc(Cl)ccc12	i	i
Cc1ccc2c(c1)CCCN2C(=O)CCCn1nc(-c2ccc(F)cc2)ccc1=O	i	i
O=C(Nc1cccc(C(F)(F)F)c1)c1ccc(=O)n(Cc2ccc(C(F)(F)F)cc2)c1	i	i
Cc1nc(NCCNC(=O)Nc2ccc(Cl)c(C(F)(F)F)c2)cc(-n2cccn2)n1	i	+
O=C(C1CCCN(c2ccc(-n3ccnc3)nn2)C1)N1CCN(c2ccccn2)CC1 (centres undefined)	i	i
Cc1ccccc1CC(=O)NCCn1nc(-c2cccs2)ccc1=O	i	+
CCOc1ccccc1NC(=O)c1ccc(=O)n(Cc2ccccc2Cl)c1	i	+
O=C1/C(=C/c2ccccc2F)Oc2cc(O)ccc21	.	i
O=C(CSc1ccc(NC(=O)c2cccs2)nn1)Nc1ccc(F)c(Cl)c1	i	i
O=c1ccc(-c2ccco2)nn1CCCNS(=O)(=O)c1ccc2c(c1)CCCC2	i	+
Cc1cc(C(=O)N2CCC(c3nnc(-c4ccc(F)cc4)o3)CC2)no1	i	i
O=C(CSc1nc(=O)n(CCO)c2c1CCC2)Nc1ccc(F)c([N+](=O)[O-])c1	i	+
Cc1cc(C)n(CCNC(=O)c2ccc(N3CCCC3)nn2)n1	i	i
O=C(Nc1ccc([N+](=O)[O-])cc1)C(=O)N1CCN(c2ccc(F)cc2)CC1	.	+
COc1ccc(-c2nn(C)c(=O)c3ccccc23)cc1CNC(=O)COc1cccc(C)c1	.	+
Cc1csc(-c2cc3ccc(OC(=O)CCCCl)cc3oc2=O)n1	.	+
O=C(CCCS(=O)(=O)c1ccc(Cl)cc1)Nc1nc2ccc([N+](=O)[O-])cc2s1	.	i
O=C(Nc1c(Cl)cccc1Cl)C1CCCCC1	.	+
COC(=O)c1c(NC(=O)c2ccco2)sc2c1CC(C)(C)NC2(C)C	i	+
SMILES	GIRK2 activator	AMPAR-TARP mod
O=C(COc1ccccc1C1CC(c2ccccc2)=NN1C(=O)c1ccccc1)NCCO (centres undefined)	.	+
O=C(c1ccccc1Oc1ccccc1)N1CCC(c2cccs2)CC1	i	i
Cc1ccccc1-n1c(-c2ccccc2)cn2c3c(=O)n(CCN4CCOCC4)c(=O)n(C)c3nc12	.	i
O=C(Nc1c2c(nn1-c1cccc(Cl)c1)CS(=O)C2)C1CCCCC1 (centres undefined)	i	+
O=S(=O)(c1ccc(Oc2ccccc2)cc1)N1CCN(c2ccc3nncn3n2)CC1	i	i
O=C(c1nnn(-c2ccccc2)c1CSc1ncccn1)N1CCOCC1	i	i
O=S(=O)(NCCNc1ccc(Nc2ccccn2)nn1)c1ccc(F)cc1	i	i
O=C(Nc1nc(-c2cccnc2)cs1)C1CCN(S(=O)(=O)c2cccs2)CC1	.	i
O=C(Cn1cnc(-c2ccccc2)cc1=O)NCCC(c1ccccc1)c1ccccc1	i	i
O=C(CC1CCCCN1S(=O)(=O)c1ccccc1)NCCC1=CCCCC1 (centres undefined)	i	+
O=C(Nc1c2c(nn1-c1ccc(Cl)cc1)CSC2)C(=O)N1CCCC1	i	i
COc1ccccc1NC(=O)CSc1nccn2nc(-c3ccccc3)cc12	i	i
COc1cccc(-c2ccc(=O)n(CCCC(=O)NCCc3ccccc3)n2)c1	i	i
COc1ccc(Cl)cc1S(=O)(=O)NCCOc1ccc(-c2ccccc2)nn1	i	i
COC(=O)c1c(NC(=O)c2ccno2)sc2c1CCN(Cc1ccccc1)C2	i	.
O=C(c1ccc(Br)s1)N(CCN1CCOCC1)c1nc2ccccc2s1	i	i
O=C(Nc1ccc2c(c1)N(C(=O)C1CC1)CC2)C1c2ccccc2Oc2ccccc21	i	i
CC(C)(C)NC(=O)NCCC1CCCCN1S(=O)(=O)c1ccccc1 (centres undefined)	.	+
COc1ccc(S(=O)(=O)CCC(=O)Nc2ccccc2Oc2ccccc2)cc1	i	i
Cc1cc(C)c2nc(NC(=O)c3cc(C)no3)sc2c1	i	i
O=C(NCc1ccncc1)C(=O)Nc1ccc(F)c([N+](=O)[O-])c1	i	i
